Reference: PubChem BioAssay
Values without a mark were called inactive. Active and inactive are the calls of the source.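 The calls were made as follows, unless noted: active = mean inhibition above 46.5%, the solvent-only control mean plus 3 SD; inactive = the rest.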

Key:
[1] = tested on: transactivating tegument protein VP16 (Human herpesvirus 1); assay: compounds suppressing VP16-driven luciferase signal – cell-based, luminescence, single concentration, counter-screen for SRC2 inhibitor project (AID 652007; in the data active = inhibition above about 36%); details: cell-based VP16 transactivation luciferase reporter, at 8.9 µM, stronger effect = higher value
[2] = target: Nuclear receptor coactivator 2 (Homo sapiens) (UniProt Q15596); assay: inhibition of GAL4-SRC2 driven luciferase expression – cell-based, luminescence, HEK293, triplicate, confirmation (AID 652008); details: HEK293 GAL4-SRC2 luciferase reporter, at 8.9 µM, stronger effect = higher value;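 also: 0% = DMSO-treated cells and 100% = Gossypol at 36 µM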
Chain of Nuclear receptor coactivator 2 (Homo sapiens) (Q15596 whole entry, looked up, the tested form may be a part): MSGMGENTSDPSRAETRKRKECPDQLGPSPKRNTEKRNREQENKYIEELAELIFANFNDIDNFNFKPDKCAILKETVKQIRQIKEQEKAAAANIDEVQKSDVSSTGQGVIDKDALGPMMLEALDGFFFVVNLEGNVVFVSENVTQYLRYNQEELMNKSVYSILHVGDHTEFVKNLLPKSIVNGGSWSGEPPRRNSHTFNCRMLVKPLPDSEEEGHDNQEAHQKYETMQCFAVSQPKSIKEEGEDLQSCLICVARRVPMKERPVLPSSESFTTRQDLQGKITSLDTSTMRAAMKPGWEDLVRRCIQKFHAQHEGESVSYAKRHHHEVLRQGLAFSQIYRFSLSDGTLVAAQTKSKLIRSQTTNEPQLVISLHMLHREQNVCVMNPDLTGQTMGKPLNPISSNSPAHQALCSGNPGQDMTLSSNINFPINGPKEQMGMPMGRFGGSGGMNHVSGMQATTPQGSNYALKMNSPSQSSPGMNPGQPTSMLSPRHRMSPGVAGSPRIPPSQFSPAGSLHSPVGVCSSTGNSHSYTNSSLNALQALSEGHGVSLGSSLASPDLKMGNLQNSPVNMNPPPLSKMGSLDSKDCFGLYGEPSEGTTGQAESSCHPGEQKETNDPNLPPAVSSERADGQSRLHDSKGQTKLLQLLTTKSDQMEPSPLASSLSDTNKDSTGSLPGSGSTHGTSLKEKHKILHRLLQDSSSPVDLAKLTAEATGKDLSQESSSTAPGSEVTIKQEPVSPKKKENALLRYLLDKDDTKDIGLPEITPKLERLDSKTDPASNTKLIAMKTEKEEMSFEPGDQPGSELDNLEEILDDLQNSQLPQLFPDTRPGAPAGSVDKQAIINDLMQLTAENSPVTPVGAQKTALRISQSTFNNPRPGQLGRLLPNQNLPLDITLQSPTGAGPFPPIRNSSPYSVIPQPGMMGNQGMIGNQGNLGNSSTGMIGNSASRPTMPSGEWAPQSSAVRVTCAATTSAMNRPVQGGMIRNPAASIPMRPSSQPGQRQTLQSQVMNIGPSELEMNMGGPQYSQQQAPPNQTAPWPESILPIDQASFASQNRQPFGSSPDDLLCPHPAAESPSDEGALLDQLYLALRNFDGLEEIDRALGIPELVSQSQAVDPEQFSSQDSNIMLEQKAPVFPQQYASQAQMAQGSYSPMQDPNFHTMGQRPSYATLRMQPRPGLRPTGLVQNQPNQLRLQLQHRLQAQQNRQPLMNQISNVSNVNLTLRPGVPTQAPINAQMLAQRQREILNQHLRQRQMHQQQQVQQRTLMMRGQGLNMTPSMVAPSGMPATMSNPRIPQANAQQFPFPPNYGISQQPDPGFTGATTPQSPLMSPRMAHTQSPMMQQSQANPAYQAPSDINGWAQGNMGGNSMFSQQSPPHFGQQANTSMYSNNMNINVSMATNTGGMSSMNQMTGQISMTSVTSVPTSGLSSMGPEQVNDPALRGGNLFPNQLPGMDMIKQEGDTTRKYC

SMILES | inhibition [1] | inhibition [2]
COc1ccc(NC(=O)c2cccc(N3C(=O)c4cccc([N+](=O)[O-])c4C3=O)c2)cc1 | -32.3% | -27.1%
C=CCN(CC#CCN(C)C(=O)c1cccn1C(=O)OC(C)(C)C)Cc1ccc(OC)cc1OC | -6.71% | -1.62%
O=C(c1ccc(S(=O)(=O)Cc2cc(F)ccc2F)c([N+](=O)[O-])c1)N1CCOCC1 | 5.57% | 13.5%
CS(=O)(=O)c1ccc(Cl)c(NC(=O)c2cccc(-n3cnnn3)c2)c1 | -11.3% | -13.4%
O=C(NCc1cccnc1)/C(=C\c1ccc(-c2ccc(Cl)c(Cl)c2)o1)S(=O)(=O)c1ccccc1 | 75.3% (active) | 66.9% (active)
Cc1cc(Cl)n2c(nc3ccccc32)c1C#N | 4.56% | 28.4%
COc1ccc(NC(=O)Nc2nnc(Cc3ccc(OC)c(OC)c3)s2)cc1 | 4.37% | -0.57%
Cc1ccc(-c2noc(CCCC(=O)NC3CCCC3)n2)cc1 | 20.1% | 42.4%
Fc1ccc(-c2nnc(NC3=NCCCCC3)o2)cc1 | -10.8% | 31.4%
CC(=O)Nc1cccc(NC(=O)CSc2nc(C3CC3)nc3ccccc23)c1 | -2.73% | 27.2%
c1nnc2c3c4c(sc3ncn12)CCC4 | 4.85% | 26.2%
Cc1ccc2sc(N(CCCN(C)C)C(=O)CCS(=O)(=O)c3ccccc3)nc2c1C | 1.51% | 27.7%
COc1ccc(C(=O)N/N=C\c2coc3ccc(Cl)cc3c2=O)cc1 | 3.52% | 5.31%
